Active and inactive are the calls of the source. Unless noted, the rule behind the calls is not given here.
Key:
[1] = resazurin metabolic signal in HepG2 cells – cell-based, resazurin fluorescence, 24 h, PK04 Diversity Set, profiling panel (AID 1172); details: HepG2 viability, higher = more signal
[2] = budding yeast growth changes without added modifier – OD600, strain BY4716, 24 h, basal condition, primary screen (AID 1173); details: S. cerevisiae BY4716 growth, OD600, 24 h; higher = more signal, called active from +8 up or from −8 down
[3] = viability profiling in MM1S myeloma cells – cell-based, resazurin fluorescence, basal, 24 h, PK04 Diversity Set, profiling panel (AID 1174); details: higher = more signal, called active from +8 up or from −8 down;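 note: MM1S multiple myeloma cell line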
[4] = target: Dihydroorotate dehydrogenase (quinone), mitochondrial (Plasmodium falciparum (isolate 3D7)) (UniProt Q08210); assay: inhibition of P. falciparum DHODH – biochemical, C-terminal His tag, absorbance 600 nm, primary screen (AID 1175); details: PfDHODH enzyme, DCIP absorbance 600 nm; higher = more signal, called active from +8 up or from −8 down;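 note: recombinant parasite enzyme with a five histidine tag at its C terminus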
Chain of Dihydroorotate dehydrogenase (quinone), mitochondrial (Plasmodium falciparum (isolate 3D7)) (Q08210 whole entry, looked up): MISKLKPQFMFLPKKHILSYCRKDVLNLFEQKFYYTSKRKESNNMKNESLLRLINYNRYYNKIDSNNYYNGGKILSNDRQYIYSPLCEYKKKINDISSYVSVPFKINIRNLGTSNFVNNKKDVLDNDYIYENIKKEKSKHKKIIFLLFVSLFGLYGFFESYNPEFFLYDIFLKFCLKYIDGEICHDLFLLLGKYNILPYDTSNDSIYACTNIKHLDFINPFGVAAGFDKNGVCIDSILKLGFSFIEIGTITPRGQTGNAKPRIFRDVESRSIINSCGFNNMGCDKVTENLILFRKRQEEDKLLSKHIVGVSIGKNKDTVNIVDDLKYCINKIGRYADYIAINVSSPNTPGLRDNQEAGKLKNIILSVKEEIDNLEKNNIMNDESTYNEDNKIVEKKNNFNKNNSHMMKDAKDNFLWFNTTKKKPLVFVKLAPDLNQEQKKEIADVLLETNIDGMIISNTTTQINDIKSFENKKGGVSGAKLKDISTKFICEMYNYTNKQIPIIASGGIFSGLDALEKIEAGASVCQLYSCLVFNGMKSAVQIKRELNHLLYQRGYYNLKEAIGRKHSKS

[5] = inhibition of PAO1 biofilm formation – strain PAO1, LB-PBS medium, absorbance 600 nm, primary screen (AID 1176); details: P. aeruginosa PAO1 growth/biofilm, A600, 12 h; higher = more signal
[6] = growth modulation of vineyard yeast isolate – strain RM11-1a, OD600, basal, 24 h, primary screen (AID 1177);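 note: cultures grown under basal conditions with no added stressor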; details: S. cerevisiae RM11-1a growth, OD600, 24 h; higher = more signal, called active from +8 up or from −8 down
[7] = growth of efflux-deficient E. coli DRC39 – strain DRC39, OD650, 24 h, E. coli filamentation inducers, primary screen (AID 1178);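 note: growth measured as culture turbidity by optical density at 650 nm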; details: E. coli DRC39 acrAB, higher = more signal, called active from +8 up or from −8 down
[8] = growth of efflux-deficient E. coli DRC39 – strain DRC39, OD650, 48 h, E. coli filamentation inducers, primary screen (AID 1179);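 note: screen aims at cell division blockers that make cells filament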; details: E. coli DRC39 delta-acrAB growth, higher = more signal, called active from +8 up or from −8 down
[9] = viability profiling in RPMI8226 myeloma cells – cell-based, resazurin fluorescence, basal, 24 h, PK04 Diversity Set, profiling panel (AID 1180); details: higher = more signal;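 note: RPMI8826 multiple myeloma cell line at 5000 cells per well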
[10] = target: E3 ubiquitin-protein ligase XIAP (Homo sapiens) (UniProt P98170); assay: small molecules binding XIAP protein – biophysical, small-molecule microarray, fluorescence 635 nm, primary screen (AID 1181); details: higher = more signal;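 note: score merges 667 nm emission and signal to noise over triplicate slides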
Chain of E3 ubiquitin-protein ligase XIAP (Homo sapiens) (P98170 whole entry, looked up, the tested form may be a part): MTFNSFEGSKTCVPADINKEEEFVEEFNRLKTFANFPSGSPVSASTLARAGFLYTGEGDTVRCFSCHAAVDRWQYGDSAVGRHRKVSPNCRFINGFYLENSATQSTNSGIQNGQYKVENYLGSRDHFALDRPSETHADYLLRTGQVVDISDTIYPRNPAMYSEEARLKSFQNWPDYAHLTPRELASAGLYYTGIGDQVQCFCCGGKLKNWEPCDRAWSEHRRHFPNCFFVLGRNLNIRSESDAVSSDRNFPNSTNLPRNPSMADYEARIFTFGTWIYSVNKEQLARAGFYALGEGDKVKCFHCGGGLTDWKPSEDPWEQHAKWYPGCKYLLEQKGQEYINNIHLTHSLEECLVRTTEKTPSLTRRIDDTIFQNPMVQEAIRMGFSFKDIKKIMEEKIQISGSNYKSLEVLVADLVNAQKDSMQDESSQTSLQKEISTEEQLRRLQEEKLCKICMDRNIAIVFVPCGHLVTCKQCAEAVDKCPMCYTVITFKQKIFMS

[11] = system: XIP peptide (Xip251-270) binding; assay: XIP fragment 251-270 binding compounds – biochemical, small-molecule microarray, fluorescence 635/667 nm, 0.1 µg/mL protein, primary screen (AID 1182); details: fluorescent protein binding, 635 nm, higher = more signal, called active from +8 up or from −8 down
XIP peptide (Xip251-270) = assay: compounds binding XIP fragment 251-270 – biochemical, small-molecule microarray, fluorescence 635/667 nm, 0.5 µg/mL protein, primary screen (AID 1183); details: fluorescence 635 nm, higher = more signal
[12] = blood-stage malaria parasite viability loss – strain 3D7, DAPI fluorescence, 100 nL, primary screen (AID 1184);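 note: parasites grown inside human red blood cells in medium with human serum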; details: P. falciparum 3D7 growth, 3 d, higher = more signal
[13] = target: Homeobox protein Hox-A13 (Mus musculus) (UniProt Q62424); assay: disruptors of Hoxa13 oligonucleotide interaction – biochemical, fluorescence polarization, labeled oligonucleotide, primary screen (AID 1185); details: Hoxa13:DNA binding, 15 min, higher = more signal, called active from +8 up or from −8 down
Chain of Homeobox protein Hox-A13 (Mus musculus) (Q62424 whole entry, looked up): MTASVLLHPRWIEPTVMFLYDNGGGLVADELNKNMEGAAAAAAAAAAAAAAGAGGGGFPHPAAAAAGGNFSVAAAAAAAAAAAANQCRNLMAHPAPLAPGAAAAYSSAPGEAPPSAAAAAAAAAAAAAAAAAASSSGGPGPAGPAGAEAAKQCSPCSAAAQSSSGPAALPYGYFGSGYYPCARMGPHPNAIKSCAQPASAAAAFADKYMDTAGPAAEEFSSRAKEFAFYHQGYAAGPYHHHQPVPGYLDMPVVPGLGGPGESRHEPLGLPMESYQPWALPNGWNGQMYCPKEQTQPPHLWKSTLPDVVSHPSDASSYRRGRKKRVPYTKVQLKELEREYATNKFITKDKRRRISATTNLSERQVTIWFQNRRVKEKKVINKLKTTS

[14] = blockers of DNA damage checkpoint Chk1 activation – imaging, HeLa, hydroxyurea, phospho-Chk1 antibody, percent positive cells, primary screen (AID 1186); details: hydroxyurea-induced phospho-Chk1 immunofluorescence imaging, higher = more signal
[15] = blockers of DNA damage checkpoint Chk1 activation – imaging, HeLa, hydroxyurea, phospho-Chk1 nuclear intensity, primary screen (AID 1187); details: hydroxyurea-induced phospho-Chk1 immunofluorescence imaging, higher = more signal

SMILES	z-score [1]	z-score [2]	z-score [3]	composite z-score [4]	z-score [5]	z-score [6]	z-score [7]	z-score [8]	z-score [9]	composite z-score [10]	composite z-score [11]	composite z-score (XIP peptide (Xip251-270))	z-score [12]	z-score [13]	z-score [14]	z-score [15]
CC1(C)C(=O)C(c2ccccc2)=C2CN3C(=O)N(CCc4ccccc4)C(=O)C3(Cc3ccccc3)C=C21 (centres undefined)	-0.752	1.4 (inactive)	-1.22 (inactive)	0.362 (inactive)	0.784 (inactive)	2.07 (inactive)	0.0474 (inactive)	0.222 (inactive)	-0.562	0.237	1.7 (inactive)	-0.119	-1.34	-0.335 (inactive)	-0.0628 (inactive)	0.121 (inactive)
COc1c(C)cc(-c2cc3c(c(-c4ccccc4)n2)[Si](C(C)C)(C(C)C)O[C@H]3c2ccccc2)cc1C	-0.315	-0.0888 (inactive)	-0.477 (inactive)	-1.21 (inactive)	0.161 (inactive)	-1.33 (inactive)	-0.102 (inactive)	-0.446 (inactive)	-0.327	-0.0186	0.648 (inactive)	-0.029	-2.88	-0.742 (inactive)	-0.59 (inactive)	-0.492 (inactive)
COCCn1c(C(=O)N(C)C)cc2c1C[C@H]1CN(C(=O)c3ccccc3)[C@@](Cc3ccc(F)cc3)(C(=O)OC)[C@@H]21	-0.473	0.717 (inactive)	-0.665 (inactive)	-0.0005 (inactive)	0.535 (inactive)	1.02 (inactive)	0.0751 (inactive)	0.223 (inactive)	-0.38	0.0447	0.112 (inactive)	0.0743	-0.292	-4.93 (inactive)	0.562 (inactive)	0.478 (inactive)
C[N+](C)(C)CCCCNC(=O)[C@H]1C[C@H]2C(=O)N3CCC[C@H]3C(=O)N2[C@H]1c1ccc(O)cc1	0.0897	1.06 (inactive)	-1.13 (inactive)	-30.3 (active)	0.146 (inactive)	0.266 (inactive)	0.0346 (inactive)	-0.322 (inactive)	-0.977	0.455	1.36 (inactive)	0.806	-0.0706	-0.675 (inactive)	0.0919 (inactive)	-0.206 (inactive)
CC(C)C[C@@H]1NC(=O)[C@@H]2C[C@H](C(=O)NCCCCN(C)C)[C@H](c3ccc(O)cc3)N2C1=O	0.955	0.463 (inactive)	0.396 (inactive)	-0.0312 (inactive)	-0.475 (inactive)	0.505 (inactive)	-0.113 (inactive)	-0.401 (inactive)	0.0109	0.102	-0.0862 (inactive)	0.937	-0.06	-1.49 (inactive)	0.326 (inactive)	0.219 (inactive)
CCCC[C@H]1OB(O)C[C@H]2C1=C(C)Cn1c(=O)n(-c3ccccc3)c(=O)n12	0.916	0.422 (inactive)	-0.441 (inactive)	-0.0299 (inactive)	-0.638 (inactive)	0.218 (inactive)	-0.13 (inactive)	-0.605 (inactive)	0.191	-0.0599	-0.0734 (inactive)	0.116	-2.15	-0.581 (inactive)	-0.705 (inactive)	-0.679 (inactive)
C=C(COC)C(=O)CC[C@@H](OC(=O)c1ccccc1-c1ccccc1C(=O)O)c1ccc(CO)o1	-0.731	-17.9 (active)	-0.0674 (inactive)	-6.3 (inactive)	0.85 (inactive)	-21.6 (active)	0.163 (inactive)	-0.171 (inactive)	0.62	0.294	-0.5 (inactive)	0.633	1.47	-4.32 (inactive)	1.37 (inactive)	0.477 (inactive)
CCCCC(=C=CC[C@H](O)c1ccccc1OCCO)C[C@H](O)c1cc(Cl)cc(Cl)c1O	-0.268	-4.13 (inactive)	-0.392 (inactive)	-1.69 (inactive)	0.33 (inactive)	0.31 (inactive)	0.504 (inactive)	0.32 (inactive)	-0.45	-0.138	0.776 (inactive)	0.832	-1.09	-4.23 (inactive)	0.0899 (inactive)	1.23 (inactive)
COc1ccc([Si](C)(C)[C@@H]2[C@@H](CCO)O[C@]3(C(=O)N(Cc4ccc(N5C(=O)c6cccc7cccc5c67)cc4)c4ccccc43)[C@H]2C)cc1	-0.454	0.338 (inactive)	-0.898 (inactive)	-0.774 (inactive)	1.51 (inactive)	3.87 (inactive)	1.68 (inactive)	1.19 (inactive)	-4.48	0.0623	0.476 (inactive)	0.596	-2.68	-0.946 (inactive)	-0.903 (inactive)	-0.198 (inactive)

Reference: PubChem BioAssay
